Source: PubChem BioAssay
Compounds with a hit are over-represented: about 2.4% of the library has one in this group of screens.
ClpP mod: qHTS Assay for Activators of ClpP; ATP-dependent Clp protease proteolytic subunit (Bacillus subtilis (strain 168)), P80244; purified B. subtilis ClpP, FRET peptide cleavage, 20 min; Potency, µM (titrated, usually from 57.5 µM); 340,000 tested, 1.9% active; AID 651965, 2013; active = well fitted falling curve with a large enough effect; inconclusive = small, poorly fitted or top-dose-only effect; inactive = no such curve, though single readings can be large or run the other way; also: the source files actives as falling curves though it sought activators and does not explain the sign; nearly all actives have a fitted effect of over 65% in size
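Purified B. subtilis ClpP, 10 microg/mL final in Tris/HCl pH8 with KCl, BSA, glycerol and Tween-20, cleaved an Abz/nitrotyrosine-quenched decapeptide. Fluorescence (ex 320, em 430) was read at 0 and 20 min at room temperature. Delta was normalized to 5.8 microM ADEP and DMSO/no-enzyme controls.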
TSG101-PTAP inh: blocks PTAP/TSG101 interaction to inhibit HIV-1 budding; 340,000 tested, under 10 active; Fluorescence polarization, FITC-PTAP peptide / Tsg101 binding; Q99816; AID 493005; Potency, µM (doses to about 115 µM), hits mostly inhibitors; active = well fitted inhibition curve with a large enough effect in the main read-out, with a control signal flat, not every such curve was filed as active; inconclusive = small, poorly fitted or top-dose-only effect, or effect the other way, or a change in a side signal; inactive = no such curve, though single readings can be large or run the other way
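Fluorescence polarization binding of Tsg101 binding domain (10 uM final) to FITC-labeled PTAP peptide (50 nM final) in HEPES pH 7.5 buffer with NaCl, Tween 20, EDTA, TCEP. Compounds added before peptide; binding 20 min at RT.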
TDP1 block: TDP1 (human) enzyme inhibition | Q9NUW8 | recombinant TDP1, AlphaScreen DNA substrate cleavage | Potency, µM (doses to about 130 µM), hits mostly inhibitors | 350,000 tested, 0.28% active; active = well fitted curve in the direction sought with a large enough effect; inconclusive = small, poorly fitted or top-dose-only effect, or another doubt; inactive = no such curve, though single readings can be large; an effect the other way counts as inactive or inconclusive; also: nearly all actives have a fitted effect of over 40% in size
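Steps: enzyme plus compound, 15 min RT; add biotin/phosphotyrosine-FITC oligonucleotide (15 nM final), react 5 min; add donor/acceptor beads (10 ug/ml final), 10 min; read AlphaScreen. Tdp1 at 1 nM final.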
12-LOX inh: blocks human arachidonate 12S-lipoxygenase | Potency, µM (series often up to 108 µM), usual class: inhibitors | purified 12hLO, xylenol orange hydroperoxide absorbance | P18054 | 580,000 tested, 1.1% active; active = well fitted curve in the direction sought with a large enough effect; inconclusive = small, poorly fitted or top-dose-only effect, or another doubt; inactive = no such curve, though single readings can be large; an effect the other way counts as inactive or inconclusive
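Hydroperoxide product was detected by ferrous iron/xylenol orange as the 573 to 405 nm absorbance ratio. Arachidonic acid at 40 uM (final) was turned over for 30 min at room temperature by 150 nM human 12hLO, pH 7.0 Hepes buffer, after 15 min compound preincubation.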
Rango release inh: inhibitors of RanGTP-induced Rango-importin beta complex dissociation | Biochemical FRET Rango-importin beta, RanGTP-induced dissociation | Potency, µM (doses to about 46.1 µM) | 340,000 tested, 0.071% active; also: nearly all actives have a fitted effect of over 45% in size
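Quantitative HTS using a FRET biosensor: 0.1 uM Rango, 0.25 uM importin beta, 0.6 uM Ran, 2 mM GTP, 0.2 uM RCC1 final, PBS with DTT, Tween-20 and BSA. Post-read taken 45 min after Ran addition.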
Rango-impB inh: inhibitors of Rango-importin beta complex formation; Potency, µM (top dose mostly 92.2 µM); 340,000 tested, 0.031% active; AID 540263; Q14974; Rango CFP/YFP FRET sensor + importin beta, 45 min; also: nearly all actives have a fitted effect of over 15% in size
Target sequence (Q14974 whole entry, looked up): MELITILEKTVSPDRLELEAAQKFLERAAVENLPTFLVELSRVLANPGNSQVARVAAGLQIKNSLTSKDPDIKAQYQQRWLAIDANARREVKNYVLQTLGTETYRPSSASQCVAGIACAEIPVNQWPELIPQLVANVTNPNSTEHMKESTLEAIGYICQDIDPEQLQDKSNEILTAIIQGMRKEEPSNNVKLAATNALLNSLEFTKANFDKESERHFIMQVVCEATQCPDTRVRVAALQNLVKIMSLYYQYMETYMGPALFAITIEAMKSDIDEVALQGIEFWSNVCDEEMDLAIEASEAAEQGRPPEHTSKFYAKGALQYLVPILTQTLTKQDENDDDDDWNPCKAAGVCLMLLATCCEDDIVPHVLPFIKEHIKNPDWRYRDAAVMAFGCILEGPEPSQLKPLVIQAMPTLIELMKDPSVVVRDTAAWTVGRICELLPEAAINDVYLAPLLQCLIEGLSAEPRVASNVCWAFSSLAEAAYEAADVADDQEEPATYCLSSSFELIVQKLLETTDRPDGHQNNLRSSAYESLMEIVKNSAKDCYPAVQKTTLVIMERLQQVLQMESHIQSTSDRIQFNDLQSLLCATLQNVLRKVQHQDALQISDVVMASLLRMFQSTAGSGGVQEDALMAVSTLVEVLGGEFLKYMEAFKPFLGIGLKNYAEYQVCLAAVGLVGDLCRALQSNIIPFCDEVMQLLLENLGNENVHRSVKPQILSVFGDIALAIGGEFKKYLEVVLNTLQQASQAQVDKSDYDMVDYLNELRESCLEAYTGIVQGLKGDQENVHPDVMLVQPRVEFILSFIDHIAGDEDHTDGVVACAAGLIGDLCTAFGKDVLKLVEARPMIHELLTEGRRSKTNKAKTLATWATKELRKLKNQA
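FRET biosensor Rango (snurportin 1 IBB between N-terminal EYFP and C-terminal Cerulean), 50 nM in PBS/1 mM DTT/0.02% Tween-20/0.1% BSA, preincubated 5 min RT with compound; 0.125 microM importin beta added, 45 min RT, CFP/YFP FRET ratio read.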
Hits are given with their value; 0 = inactive; ? = inconclusive; - = not tested or not shown; [ ] = dose if it differs, or a comment. Unless noted, calls follow the shape of the full dose curve.

SMILES	ClpP mod	TSG101-PTAP inh	TDP1 block	12-LOX inh	Rango release inh	Rango-impB inh
CC(C)c1ccc(OCC(=O)NCc2n[nH]c(=O)c3ccccc23)cc1	-	0	39.8µM	0	0	0
Cc1[nH]n(-c2ccccc2)c(=O)c1C(c1ccc(C(=O)O)cc1)c1c(C)[nH]n(-c2ccccc2)c1=O	0	0	0	0	0	0
COc1ccccc1-c1cc(C2CC2)nc(N)c1C#N	28µM	-	0	0	0	0
O=C(CCS(=O)(=O)c1ccc(Br)cc1)NCc1ccco1	0	0	-	0	0	0
Cc1ncsc1C1N(C2CCN(Cc3ccccc3)CC2)C(=O)C12CCCC2 (stereo unspecified)	-	-	-	0	-	-
Nc1c(C(=O)Nc2ccc(Br)cc2)sc2nc(-c3ccncc3)ccc12	0	-	22.4µM	0	-	-
O=C(NCCN1CCCC(O)C1)c1cc(COc2ccc(F)cc2Cl)on1 (stereo unspecified)	0	0	0	0	0	0
O=C1NC(c2ccc(Cl)cc2)Nc2ccccc21 (stereo unspecified)	-	0	0	0	0	0
O=C(c1ccc(S(=O)(=O)N2CCC(c3nc4ccccc4[nH]3)CC2)cc1)N1CCOCC1	0	-	0	5.62µM	0	0
NS(=O)(=O)c1ccc(NC(=S)Nc2ccc(S(=O)(=O)Nc3nccs3)cc2)cc1	0	-	-	0	-	-
Cc1cc(C)n2c(Br)c(CSc3nc4ccccc4o3)nc2n1	28µM	0	0	?	0	0
COc1ccc(-c2nc3cccc(C)n3c2NCc2ccco2)cc1OC	14.1µM	0	0	?	0	0
O=C(O)CCCC(=O)Nc1cccc(-c2nc3ccccc3[nH]2)c1	25µM	0	0	0	0	0
CCCN(CCC)Cc1cc(=O)oc2cc(C)c(C)cc12	0	-	-	?	-	-
Oc1ccc(/C=N/n2c(COc3ccccc3)n[nH]c2=S)c(O)c1	0	0	-	45µM	0	0
COC(=O)c1cc(Cl)c(NC(=O)/C=C/c2ccc(OC)c(OC)c2)cc1OC	28µM	-	0	0	?	?
Cc1[nH]c2ccccc2c1C(=O)C(=O)N1CCCC(NC(=O)C(C)C)C1 (stereo unspecified)	-	-	-	0	-	-
COc1cc(/C=N/c2oc(-c3ccccc3)cc2C#N)ccc1O	3.55µM	0	0	0	0	0
O=C(NC(=S)Nc1ccc2c(c1)OCCO2)c1ccco1	-	0	0	0	0	0
c1ccc(-c2ccc(Oc3ncnc4sc(-c5ccccc5)cc34)cc2)cc1	-	-	-	0	-	-
Cc1cccc(N/N=C/c2ccc(Cl)c(Cl)c2)c1	-	-	-	3.98µM	-	-
COC1CN(C2CCN(C(=O)c3ccc(C)nc3)CC2)C12CCOCC2 (stereo unspecified)	-	-	-	0	-	-
Cc1cnc(CN(C)C(=O)C2CCCN(C3CCN(Cc4ccncc4)CC3)C2)[nH]1 (stereo unspecified)	-	-	-	0	-	-
C/C(=N\NC(N)=S)C1C2C3CC4C5CC(C42)C1C53 (stereo unspecified)	-	0	0	18µM	0	0
O=C(Oc1ccc(Br)c2ccccc12)C(c1ccccc1)c1ccccc1	-	-	-	0	-	-
SMILES	ClpP mod	TSG101-PTAP inh	TDP1 block	12-LOX inh	Rango release inh	Rango-impB inh
Cc1ccccc1-n1nnnc1SCC(=O)c1ccc(Br)s1	-	-	-	25µM	-	-
COCc1nnc2n1CCC(NC(=O)COc1ccc(Cl)cc1C)CC2 (stereo unspecified)	-	-	-	0	-	-
CCCNC(=O)N1CCCC(n2c(C)cnc2C2CC2)C1 (stereo unspecified)	-	-	-	0	-	-
O=C(OCC1(COC(=O)c2ccccc2)CCC(COC(=O)c2ccccc2)(COC(=O)c2ccccc2)C1=O)c1ccccc1	-	-	-	0	-	-
COc1cc2c(OC)cccc2cc1C(=O)O	15.8µM	0	0	0	0	0
CCCn1c(=O)[nH]c(=O)c2c1nc(-c1ccccc1OC(F)F)n2CCOC	25µM	0	0	0	0	0
CN[C@@H](CC(C)C)C(=O)N[C@@H]1C=C(C(=O)N[C@H]2CCCNC2=O)C[C@@H](O)[C@@H]1O	-	-	-	0	-	-
CN1C(=S)SC(N2OC3C(=O)N(c4ccccc4)C(=O)C3C2c2ccc(Cl)cc2)C1(C)C (stereo unspecified)	28µM	0	0	0	0	0
